Outcome and AC50 data for 33 molecules are collected here from PubChem BioAssay (EPA / NIEHS).

Values joined by “and” are separate entries in the source; they are usually repeats but may differ in a detail not shown here. Identical values can stand only once. Results filed as inconclusive are left out. Where a structure was tested more than once in an assay, its records may differ in their call. Active and inactive are the calls of the source. How the source made its calls, unless noted: active means hit-call score of the fitted dose curve at least 0.9, where 1 is the maximum; inactive means score below 0.9.

Assay [1] has as its target Nucleoli Translocation, AR (gene 367) (UniProt P10275). The experiment in a line: UPITT_HCI_U2OS_AR_TIF2_Nucleoli_Antagonist: University of Pittsburgh U2OS Androgen Receptor-Transcriptional Intermediary Factor 2 (AR-TIF2) Antagonism High Content Imaging Assay for Nucleoli Translocation (AID 2283997; active means hit-call score of the fitted dose curve at least 0.9, where 1 is the maximum). In short, it runs like this: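 An antagonist-mode imaging screen: engineered U2OS (AR-RFP, TIF2-GFP) exposed to 20 uM compound, 0.2% DMSO. Activity reflects nucleolar red fluorescence change relative to DHT baseline.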

For assay [2] the target is unchanged. The experiment in a line: UPITT_HCI_U2OS_AR_TIF2_Nucleoli_Agonist: University of Pittsburgh U2OS Androgen Receptor-Transcriptional Intermediary Factor 2 (AR-TIF2) Agonism High Content Imaging Assay for Nucleoli Translocation (AID 2283998; active means hit-call score of the fitted dose curve at least 0.9, where 1 is the maximum). An outline of the steps: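 U2OS cells expressing RFP-tagged human AR and GFP-tagged TIF2; red fluorescence in nucleoli quantified by high-content imaging. Primary screen at 20 uM final (0.2% DMSO); concentration-response 0.195–50 uM (0.5% DMSO), fitted upward versus DMSO.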

In assay [3] the target is Ratio of Nucleoli Translocation and Cytoplasm, AR (gene 367) (UniProt P10275). Nature of the assay: UPITT_HCI_U2OS_AR_TIF2_Nucleoli_Cytoplasm_Ratio_Antagonist: University of Pittsburgh U2OS Androgen Receptor-Transcriptional Intermediary Factor 2 (AR-TIF2) Antagonism High Content Imaging Assay for Ratio of Nucleoli Translocation and Cytoplasm (AID 2283999; active means hit-call score of the fitted dose curve at least 0.9, where 1 is the maximum;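 further: antagonists lower the DHT-driven ratio of nucleolar to cytoplasmic red signal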). An outline of the steps: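 Read-out is the ratio of nucleolar to cytoplasmic AR-RFP fluorescence, imaged by high-content microscopy in U2OS cells coexpressing TIF2-GFP. Single-point 20 uM screen, triplicate confirmation, then 0.195–50 uM dose response; activity referenced to DHT baseline.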

For assay [4] the target is unchanged. The experiment in a line: UPITT_HCI_U2OS_AR_TIF2_Nucleoli_Cytoplasm_Ratio_Agonist: University of Pittsburgh U2OS Androgen Receptor-Transcriptional Intermediary Factor 2 (AR-TIF2) Agonism High Content Imaging Assay for Ratio of Nucleoli Translocation and Cytoplasm (AID 2284000; active means hit-call score of the fitted dose curve at least 0.9, where 1 is the maximum;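 further: hits raise the red nucleolar to cytoplasm ratio above vehicle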). An outline of the steps:
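Primary screen at 20 uM final (0.2% DMSO), then triplicate confirmation and dose-response from 0.195 to 50 uM final (0.5% DMSO). Cells: U2OS with AR-RFP and TIF2-GFP. Endpoint is the nucleoli/cytoplasm red-fluorescence ratio, gain-of-signal vs DMSO.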

A short description of assay [5]: CCTE_Simmons_MITO_basal_resp_rate: CCTE's HepG2 Seahorse XF Respirometric Screening Assay at Basal Respiratory State, Simmons Lab (AID 2284001). The settings on record: actives raise or lower the signal. In short, it runs like this: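 Readout is oxygen consumption rate after test compound injection, measured by Seahorse XF in HepG2 cells. Seven concentrations from 125 nM up to 100 uM final are tested, and activity in either direction is fitted against DMSO.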

A short description of assay [6]: CCTE_Simmons_MITO_inhib_resp_rate: CCTE's HepG2 Seahorse XF Respirometric Screening Assay at Inhibited Respiratory State [full ETC block], Simmons Lab (AID 2284006). Conditions: actives raise or lower the signal. An outline of the steps:
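OCR read-out in the inhibited phase following rotenone/antimycin A, after compound and FCCP injections, in HepG2 cells. Seven concentrations (125 nM to 100 uM final), three biological replicates, 6-min cycles over 72 min; DMSO baseline.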

A short description of assay [7]: CCTE_Simmons_MITO_viability: CellTiter-Glo Viability Assessment for CCTE's HepG2 Seahorse XF Respirometric Screening Assay [post-hoc], Simmons Lab (AID 2284007; active means hit-call score of the fitted dose curve at least 0.9, where 1 is the maximum;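 on AC50: cells exposed to chemical for 90 min before the ATP read; actives lower ATP signal relative to DMSO baseline meaning reduced viability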). An outline of the steps:
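Luciferase-coupled ATP luminescence, single endpoint. HepG2, post-respirometry. Compound 125 nM–100 uM final, 7 conc., 90 min. n=3 biological, technical singles. DMSO vehicle/baseline; dichlone 10 nM–100 uM, 8 conc., as positive control.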
In general terms: ATP-based viability assays read luminescence as a measure of living cells.

Assay [8] is described as follows: CCTE_Shafer_MEA_acute_spike_number: CCTE's Neural Acute Assay for Total Number of Spikes, Shafer Lab (AID 2284008).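 On AC50: curve fitted for decrease in spike count so AC50 reflects inhibitors.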 An outline of the steps: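 Rat primary cortical neurons on 48-well MEA plates, DIV 13 or 15, at 37 C. 40 min baseline then 40 min with compound (0.03-40 uM); spikes detected at 8x rms noise, expressed as percent change from baseline.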
A short description of assay [9]: CCTE_Shafer_MEA_acute_firing_rate_mean: CCTE's Neural Acute Assay for Mean Firing Rate, Shafer Lab (AID 2284009).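 Further: analyzed for loss of signal so actives lower firing rate relative to DMSO.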 In short, it runs like this: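 Spontaneous spiking of primary rat cortical networks, DIV 13/15, 37 C. Compound 0.03-40 uM, n ≥3 wells; 40 min baseline vs 40 min treated. Endpoint fitted in loss-of-signal direction against DMSO.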
A further assay relates to DIO1 (gene 1733). Nature of the assay: CCTE_GLTED_hDIO1: CCTE's human Deiodinase 1 (DIO1) Inhibition Assay, Great Lakes Toxicology and Ecology Division (GLTED) Lab (AID 2283987; active means hit-call score of the fitted dose curve at least 0.9, where 1 is the maximum;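 further: isolated human DIO1 enzyme in a cell-free setup rather than cells; enzyme activity read as free iodide liberated from substrate via Sandell-Kolthoff colorimetry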). In short, it runs like this: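 Cell-free human DIO1 enzyme incubated 3 h with test chemical; iodide freed from substrate then measured by Sandell-Kolthoff absorbance. Run in triplicate; loss of signal relative to DMSO taken as inhibition.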

Assay [10] can be described thus: TOX21_TR_RXR_BLA_Antagonist_Followup_viability: Viability Assessment in the Tox21 Thyroid Hormone Receptor beta Retinoid X Receptor alpha (RXRa) Antagonism Beta-lactamase (BLA) Follow-Up Assay (AID 2283979; active means hit-call score of the fitted dose curve at least 0.9, where 1 is the maximum). An outline of the steps: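 RXRa-UAS-bla HEK293T cells seeded 2,500/well in phenol red-free DMEM with 2% charcoal-stripped FBS, attached 5 h, then exposed to compounds at 11 concentrations in triplicate for 16 h at 37C/5% CO2. Viability read by CellTiter-Glo ATP luminescence; bidirectional fit versus DMSO.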

Chain of Ratio of Nucleoli Translocation and Cytoplasm, AR (gene 367) (P10275 whole entry, looked up): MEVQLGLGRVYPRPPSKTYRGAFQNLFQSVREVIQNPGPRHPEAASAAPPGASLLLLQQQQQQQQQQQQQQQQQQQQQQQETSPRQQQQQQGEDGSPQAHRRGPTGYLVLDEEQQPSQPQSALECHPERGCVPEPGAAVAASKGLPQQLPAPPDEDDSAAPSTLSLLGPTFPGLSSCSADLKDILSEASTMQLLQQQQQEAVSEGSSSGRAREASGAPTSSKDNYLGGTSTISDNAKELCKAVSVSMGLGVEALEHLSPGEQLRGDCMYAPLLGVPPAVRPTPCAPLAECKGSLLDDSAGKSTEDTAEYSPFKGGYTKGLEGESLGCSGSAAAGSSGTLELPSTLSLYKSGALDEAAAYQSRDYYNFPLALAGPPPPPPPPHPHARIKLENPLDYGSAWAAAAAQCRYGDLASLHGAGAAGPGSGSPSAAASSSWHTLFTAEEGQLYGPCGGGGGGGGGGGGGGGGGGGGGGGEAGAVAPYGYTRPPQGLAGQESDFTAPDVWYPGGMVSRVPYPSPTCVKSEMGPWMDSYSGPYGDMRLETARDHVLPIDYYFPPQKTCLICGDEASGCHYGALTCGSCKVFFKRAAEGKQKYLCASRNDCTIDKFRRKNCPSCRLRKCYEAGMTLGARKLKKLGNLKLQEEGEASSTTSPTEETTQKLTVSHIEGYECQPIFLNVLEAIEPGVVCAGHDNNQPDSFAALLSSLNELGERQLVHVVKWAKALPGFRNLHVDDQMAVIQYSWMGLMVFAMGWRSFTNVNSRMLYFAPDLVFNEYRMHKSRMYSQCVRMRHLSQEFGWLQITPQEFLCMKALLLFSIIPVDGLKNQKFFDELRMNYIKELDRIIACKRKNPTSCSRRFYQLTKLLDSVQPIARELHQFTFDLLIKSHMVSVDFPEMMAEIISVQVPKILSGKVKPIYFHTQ
Chain of Nucleoli Translocation, AR (gene 367) (P10275 whole entry, looked up): as above

The AC50 is the midpoint of the concentration-response curve, whichever way the signal moves. Take `CCOP(=O)(NC(C)C)Oc1ccc(SC)c(C)c1` (stereo unspecified): the molecule was classed as inactive in assay [1], in assay [2], in [3], in [4], in [5] and in [6]. Further, the outcome in assay [7] was inactive. Moreover, the AC50 in assay [8] and in assay [9] was 10.2 µM (active) throughout.
Take `CCCSP(=O)(OCC)SCCC`: the call in [1], in assay [2], in assay [3], in [4], in assay [6] and in assay [7] was inactive. Also, in assay [5], the AC50 is 32.8 µM (active).
Turning to `CCCOc1nn(C(=O)NS(=O)(=O)c2ccccc2C(=O)OC)c(=O)n1C`, the result in assay [1], in assay [2], in [3] and in assay [4] was inactive.
In the case of `CN(C)[C@@H]1C(=O)C(C(N)=O)=C(O)[C@@]2(O)C(=O)C3=C(O)c4c(O)cccc4[C@@](C)(O)[C@H]3[C@H](O)[C@@H]12`, the AC50 with DIO1 (gene 1733) is 29.8 µM (active) and 15.9 µM (active) and 27.1 µM (active). Also, the call in assay [5], in [6], in assay [8] and in assay [9] was inactive.
Consider `CC[C@H](C)[C@H]1O[C@]2(C=C[C@@H]1C)C[C@@H]1C[C@@H](C/C=C(\C)[C@@H](O[C@H]3C[C@H](OC)[C@@H](O[C@H]4C[C@H](OC)[C@@H](NC)[C@H](C)O4)[C@H](C)O3)[C@@H](C)/C=C/C=C3\CO[C@@H]4[C@H](O)C(C)=C[C@@H](C(=O)O1)[C@]34O)O2`, for which the AC50 with DIO1 (gene 1733) was 26 µM (active); in [5] it was 25.7 µM (active); in assay [6], 84.7 µM (active); in assay [7], 86.9 µM (active); in assay [8] it was 4.95 nM (active) and 26.8 nM (active); in [9], 4.94 nM (active) and 26.8 nM (active).
On to `N#CSCSC#N`, for which the half-maximal activity concentration (AC50) is 16.5 µM (active) in [1], 12.7 µM (active) in [3], 32.6 µM (active) in [5] and 67.6 µM (active) in assay [7]. For the same molecule, the result in assay [2], in [6], in assay [8] and in assay [9] was inactive.
As to `CSC1=N[C@@](C)(c2ccccc2)C(=O)N1Nc1ccccc1`, the molecule was classed as inactive in [10], in assay [6], in assay [7], in assay [8] and in [9]. Moreover, the AC50 is 50 µM (active) in assay [5], 5.8 µM (active) in assay [8] and 5.76 µM (active) in [9].
As for `CC(C)N(C(=O)SCC(Cl)=C(Cl)Cl)C(C)C`, the call in [5], in [6] and in assay [7] was inactive. In addition, the AC50 in assay [8] is 8.85 µM (active) and 5.81 µM (active); in assay [9] it was 8.79 µM (active) and 5.81 µM (active).
As for `O=c1ccc(=O)[nH][nH]1`, the molecule was classed as inactive in assay [1], in [2] and in [4].
Consider `CCCCOC(=O)[C@@H](C)Oc1ccc(Oc2ccc(C#N)cc2F)cc1`, for which the outcome in [5], in assay [6] and in [7] was inactive.
Turning to `CCOP(=S)(OCC)SCCSCC`, the molecule was classed as inactive in assay [5], in assay [6], in assay [8] and in assay [9].
As for `O=C(O)c1cc(Oc2ccc(C(F)(F)F)cc2Cl)ccc1[N+](=O)[O-]`, the molecule was called inactive in assay [6], in assay [7], in [8] and in [9].
In the case of `CC(C)[C@H](C(=O)O[C@H](C#N)c1cccc(Oc2ccccc2)c1)c1ccc(Cl)cc1`, the call in [8] and in assay [9] was inactive.
With `CC(=NC#N)N(C)Cc1ccc(Cl)nc1`, the outcome in assay [8] and in [9] was inactive.
Regarding `CCOC(=O)COc1cc(-c2nn(C)c(OC(F)F)c2Cl)c(F)cc1Cl`, the molecule was classed as inactive in assay [1], in assay [2] and in assay [4].
Turning to `FC(F)C(F)(F)OCC(Cn1cncn1)c1ccc(Cl)cc1Cl` (stereo unspecified), the AC50 in assay [5] is 12.8 µM (active); in assay [7] it was 16.9 µM (active); in [8], 5.94 µM (active); in assay [9] it was 5.92 µM (active). In assay [6], the molecule was called inactive.
As for `CCC(=O)Nc1ccc(Cl)c(Cl)c1`, the AC50 is 14.3 µM (active) in assay [1] and 41.1 µM (active) in [5]. The result in assay [3], in assay [4], in assay [6] and in [7] was inactive.
With `C#CCC1=C(C)C(OC(=O)C2C(C=C(C)C)C2(C)C)CC1=O` (stereo unspecified), the AC50 in assay [5] was 34.9 µM (active); in assay [8], 27.4 µM (active); in assay [9], 27.4 µM (active). In addition, the molecule was classed as inactive in assay [6] and in assay [7].
`CC1(C(=O)Nc2ccc(O)c(Cl)c2Cl)CCCCC1`: in assay [5], the AC50 was 29.8 µM (active). Further, the call in assay [6] and in assay [7] was inactive.
As to `CCOP(=S)(Oc1cnc(C(C)(C)C)nc1)OC(C)C` (stereo unspecified), the concentration at half-maximal activity (AC50) in assay [5] was 59.3 µM (active); in [8], 15.6 µM (active); in [9] it was 15.5 µM (active). Also, the outcome in [6] and in assay [7] was inactive.
With `CC1=NNC(=O)N(/N=C/c2cccnc2)C1`, the result in assay [8] and in assay [9] was inactive.
In the case of `CN(C)NC(=O)CCC(=O)O`, the result in assay [8] and in assay [9] was inactive.
In the case of `CCCSP(=O)(OCC)Oc1ccc(Br)cc1Cl` (stereo unspecified), the outcome in [5] and in [6] was inactive.
Consider `COP(=O)(NC(C)=O)SC` (stereo unspecified), for which the molecule was called inactive in [8] and in assay [9].
`COP(=O)(OC)C(O)C(Cl)(Cl)Cl` (stereo unspecified): the molecule was classed as inactive in assay [8] and in assay [9].
Regarding `CCOP(=S)(OCC)Oc1ccc2c(C)c(Cl)c(=O)oc2c1`, the AC50 in assay [8] and in [9] was 1.85 µM (active) each time.
On to `CC(COc1ccc(Oc2ccccc2)cc1)Oc1ccccn1` (stereo unspecified), for which the molecule was called inactive in [1], in assay [3], in [5] and in assay [6]. Further, the AC50 in assay [8] and in assay [9] was 20 µM (active) each time.
Consider `Cc1ccn2nc(S(=O)(=O)Nc3c(F)cccc3F)nc2n1`, for which the outcome in assay [8] and in [9] was inactive.
Regarding `COc1cc(OC)nc(Sc2cccc(Cl)c2C(=O)O)n1`, the molecule was called inactive in [8] and in assay [9].
On to `CCc1cnc(C2=NC(C)(C(C)C)C(=O)N2)c(C(=O)O)c1` (stereo unspecified), for which the molecule was called inactive in assay [8] and in [9].
For the molecule `CN1COCN(Cc2cnc(Cl)s2)C1=N[N+](=O)[O-]`, the call in [8] and in assay [9] was inactive.
With `C[Si](Cn1cncn1)(c1ccc(F)cc1)c1ccc(F)cc1`, the AC50 is 13.9 µM (active) in assay [5], 10.3 µM (active) in [7], 4.69 µM (active) in assay [8] and 4.69 µM (active) in assay [9]. For the same molecule, the molecule was classed as inactive in assay [6].
`CCC(CC)Nc1c([N+](=O)[O-])cc(C)c(C)c1[N+](=O)[O-]`: the AC50 in assay [5] is 24.8 µM (active). The outcome in assay [6] and in assay [7] was inactive.
